The results in this text go back to PubChem BioAssay.

The subject of experiment [1] is Wnt5a (protein binding on small-molecule microarray). In words: small molecules binding Wnt5a protein – biophysical, small-molecule microarray, 635/667 nm fluorescence, primary screen (AID 1142).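 Note: fluorescence read at 667 nm with signal to noise per printed feature.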 Conditions: 635 nm fluorescence, higher = more signal.
A short description of experiment [2]: ATP-based viability of Huh7 replicon cells – cell-based, CellTiter-Glo luminescence, basal, 48 h, cytotoxicity control for HCV replication inhibitor project, primary screen (AID 1143).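 Note: Huh7 hepatoma cells carrying a hepatitis C replication reporter with no stimulus; test concentration not given here.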 Conditions: higher = more signal, called active from +8 up or from −8 down.
The nature of experiment [3]: Pseudomonas biofilm growth suppression – PAO1 strain, BacTiter-Glo luminescence, LB-PBS, primary screen (AID 1144). Conditions: P. aeruginosa PAO1 biofilm, 12 h, higher = more signal.
The nature of experiment [4]: basal CRE-LacZ reporter activity in PC12 – cell-based, unstimulated, primary screen (AID 1145). Conditions: no forskolin, luminescence, 4.5 h, higher = more signal, called active from +8 up or from −8 down.
Experiment [5] in a line: forskolin-driven CRE-LacZ activity in PC12 – cell-based, CRE-LacZ reporter, forskolin-stimulated, primary screen (AID 1146).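 Note: PC12 cells with 6xCRE LacZ reporter stimulated by forskolin 10 µM; beta-galactosidase reporter signal reflecting CREB driven transcription.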 The conditions noted are these: luminescence, 4.5 h, higher = more signal, called active from +8 up or from −8 down.
The target of experiment [6] is Streptavidin (Streptomyces avidinii) (UniProt P22629). In words: compounds binding control protein streptavidin – biophysical, small-molecule microarray, 635/667 nm fluorescence, artefact control for SMM compound annotation, primary screen (AID 1147).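 Note: signal reflects streptavidin binding to arrayed compounds as a control protein.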 Conditions: higher = more signal.
Streptavidin (Streptomyces avidinii), sequence (P22629 whole entry, looked up): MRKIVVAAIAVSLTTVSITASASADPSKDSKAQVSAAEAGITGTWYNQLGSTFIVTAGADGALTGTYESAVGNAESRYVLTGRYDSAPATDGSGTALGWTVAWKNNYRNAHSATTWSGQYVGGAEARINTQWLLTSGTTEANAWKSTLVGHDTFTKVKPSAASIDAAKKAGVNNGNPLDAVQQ
Experiment [7] in a line: probe aInhba binding on compound microarray – biochemical, small-molecule microarray, 635/667 nm fluorescence, primary screen (AID 1148).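 Note: score merges 667nm spot fluorescence with signal-to-noise for antibody binding to printed compounds.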 Conditions: higher = more signal.
For experiment [8], the target named is Torsin-1A (Homo sapiens) (UniProt O14656). In words: TOR1A wild-type binding on microarray – cell lysate, small-molecule microarray, lysate, 635/667 nm, primary screen (AID 1149). The conditions noted are these: COS7 hTOR1A-WT lysate, 635 nm fluorescence, higher = more signal.
Torsin-1A (Homo sapiens), sequence (O14656 whole entry, looked up): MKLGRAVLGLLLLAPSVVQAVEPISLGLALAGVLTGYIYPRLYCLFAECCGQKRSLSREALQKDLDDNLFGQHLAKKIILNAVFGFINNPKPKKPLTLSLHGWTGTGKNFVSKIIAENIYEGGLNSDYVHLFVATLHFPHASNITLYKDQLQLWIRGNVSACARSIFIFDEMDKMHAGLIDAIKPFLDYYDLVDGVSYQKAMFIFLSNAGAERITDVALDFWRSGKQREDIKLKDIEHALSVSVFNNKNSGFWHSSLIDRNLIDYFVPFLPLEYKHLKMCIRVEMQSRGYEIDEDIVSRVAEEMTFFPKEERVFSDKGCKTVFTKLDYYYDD
Experiment [9] has the same target. In words: torsin A mutant lysate binding on microarrays – cell lysate, small-molecule microarray, COS7 lysate, 635/667 nm fluorescence, primary screen (AID 1150).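 Note: score pools 667 nm emission and signal to noise measuring lysate protein binding.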 Conditions: COS7 hTOR1A mutant lysate, 635 nm fluorescence, higher = more signal.
The subject of experiment [10] is Sonic hedgehog protein (Shh). In words: Sonic hedgehog microarray binding compounds – biochemical, small-molecule microarray, 635/667 nm fluorescence, primary screen (AID 1151).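 Note: Shh protein binding to compounds spotted on small-molecule microarray slides; score combines spot fluorescence intensity with signal-to-noise across triplicate slides.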 Conditions: 635 nm fluorescence, higher = more signal.
Experiment [11] is described as follows: optical density shifts of acrAB sulA E. coli – strain DRC41, OD650, 48 h, E. coli filamentation inducer project, primary screen (AID 1152).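 Note: E. coli MC1000 strain DRC41 lacking acrAB efflux pump and sulA.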 The conditions noted are these: higher = more signal, called active from +8 up or from −8 down.
Experiment [12] can be described thus: probe aLefty1 binding on compound microarray – biochemical, small-molecule microarray, 635/667 nm fluorescence, primary screen (AID 1153).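 Note: score merges spot fluorescence with signal-to-noise ratio from the scanned slide images.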 Conditions: higher = more signal.
Experiment [13] is described as follows: plasmodial surface anion channel blockers, osmotic lysis – cell-based, P. falciparum Indochina, OD700, 1 h, primary screen (AID 1154). Conditions: P. falciparum Indochina infected RBC osmotic lysis, higher = more signal, called active from +8 up or from −8 down.
The nature of experiment [14]: plasmodial surface anion channel blockers, osmotic lysis – cell-based, P. falciparum Indochina, OD700, 2 h, primary screen (AID 1155).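 Note: lysis reports solute entry through the parasite surface anion channel PSAC.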 Conditions: P. falciparum Indochina infected erythrocytes, higher = more signal, called active from +8 up or from −8 down.
Experiment [15] in a line: changes in parasitized red cell lysis, either direction – P. falciparum Indochina, OD700, 3 h, PSAC antagonist project, primary screen (AID 1156). Conditions: P. falciparum-infected erythrocytes, osmotic lysis, higher = more signal, called active from +8 up or from −8 down.
A short description of experiment [16]: plasmodial surface anion channel blockers, osmotic lysis – cell-based, P. falciparum Indochina, OD700, 18 h, primary screen (AID 1157). The conditions noted are these: P. falciparum Indochina infected erythrocytes, osmotic lysis OD700, 18 h; higher = more signal, called active from +8 up or from −8 down.
Experiment [17] in a line: S6 kinase pathway phospho-S6 level changes – cell-based, A549, cytoblot, luminescence, serum-stimulated, primary screen (AID 1158).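 Note: serum-stimulated A549 lung adenocarcinoma cells; signal is phosphorylated S6 detected by cytoblot immunostaining with HRP secondary.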 Conditions: 5 h, higher = more signal.
For experiment [18], the target named is NADPH oxidase 2 (Homo sapiens) (UniProt P04839). The experiment can be described thus: compounds shifting NOX2 Amplex Red fluorescence – cell-based, HEK293-NOX2, PMA-stimulated, NOX inhibitor project, primary screen (AID 1159). Note: test concentration not given here. Conditions: 45 min, higher = more signal, called active from +8 up or from −8 down.
NADPH oxidase 2 (Homo sapiens), sequence (P04839 whole entry, looked up): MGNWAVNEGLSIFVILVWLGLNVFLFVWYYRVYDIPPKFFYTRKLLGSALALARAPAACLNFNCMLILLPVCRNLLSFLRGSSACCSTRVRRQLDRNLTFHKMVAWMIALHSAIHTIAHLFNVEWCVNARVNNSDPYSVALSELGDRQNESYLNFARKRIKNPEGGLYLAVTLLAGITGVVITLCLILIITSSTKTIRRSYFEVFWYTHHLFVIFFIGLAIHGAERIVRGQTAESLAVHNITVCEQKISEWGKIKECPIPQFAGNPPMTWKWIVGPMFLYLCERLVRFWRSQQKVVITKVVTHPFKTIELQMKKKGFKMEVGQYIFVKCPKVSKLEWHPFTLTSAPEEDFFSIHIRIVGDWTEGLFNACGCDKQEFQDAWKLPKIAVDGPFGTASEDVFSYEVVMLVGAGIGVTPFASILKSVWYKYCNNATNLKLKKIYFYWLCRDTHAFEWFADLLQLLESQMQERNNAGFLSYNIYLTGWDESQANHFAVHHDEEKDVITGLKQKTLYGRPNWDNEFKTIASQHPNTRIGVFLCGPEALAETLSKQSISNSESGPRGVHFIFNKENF
In experiment [19] the target is NADPH oxidase 4 (Homo sapiens) (UniProt Q9NPH5). In words: compounds shifting NOX4 Amplex Red fluorescence – cell-based, HEK293-NOX4, tetracycline-induced, NOX inhibitor project, primary screen (AID 1160). The conditions noted are these: HEK293-NOX4, Amplex Red H2O2 fluorescence, 45 min; higher = more signal, called active from +8 up or from −8 down.
NADPH oxidase 4 (Homo sapiens), sequence (Q9NPH5 whole entry, looked up): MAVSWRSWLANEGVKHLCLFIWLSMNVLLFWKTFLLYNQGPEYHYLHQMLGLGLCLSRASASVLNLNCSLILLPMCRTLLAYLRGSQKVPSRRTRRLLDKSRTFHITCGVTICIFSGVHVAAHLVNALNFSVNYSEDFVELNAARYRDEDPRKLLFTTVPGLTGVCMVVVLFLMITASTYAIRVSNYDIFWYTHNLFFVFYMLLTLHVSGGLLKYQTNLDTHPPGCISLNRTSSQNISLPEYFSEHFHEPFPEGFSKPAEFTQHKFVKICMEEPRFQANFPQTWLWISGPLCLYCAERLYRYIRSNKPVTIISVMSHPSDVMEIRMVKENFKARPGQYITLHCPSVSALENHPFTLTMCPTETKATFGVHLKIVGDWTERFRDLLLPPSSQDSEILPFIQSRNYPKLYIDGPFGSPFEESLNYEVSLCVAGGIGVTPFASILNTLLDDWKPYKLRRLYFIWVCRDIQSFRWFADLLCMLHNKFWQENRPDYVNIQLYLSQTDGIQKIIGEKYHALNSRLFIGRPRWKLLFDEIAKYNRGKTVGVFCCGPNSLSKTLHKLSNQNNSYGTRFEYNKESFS
Experiment [20] addresses NADPH oxidase 5 (Homo sapiens) (UniProt Q96PH1). The experiment can be described thus: compounds shifting NOX5 Amplex Red fluorescence – cell-based, HEK293-NOX5, NOX inhibitor project, primary screen (AID 1161). Conditions: HEK293-NOX5, ionomycin, 45 min, higher = more signal.

The structures appear in SMILES notation. Activity calls are given as the source filed them. Unless noted, the rule behind the calls is not given here.

NADPH oxidase 5 (Homo sapiens), sequence (Q96PH1 whole entry, looked up): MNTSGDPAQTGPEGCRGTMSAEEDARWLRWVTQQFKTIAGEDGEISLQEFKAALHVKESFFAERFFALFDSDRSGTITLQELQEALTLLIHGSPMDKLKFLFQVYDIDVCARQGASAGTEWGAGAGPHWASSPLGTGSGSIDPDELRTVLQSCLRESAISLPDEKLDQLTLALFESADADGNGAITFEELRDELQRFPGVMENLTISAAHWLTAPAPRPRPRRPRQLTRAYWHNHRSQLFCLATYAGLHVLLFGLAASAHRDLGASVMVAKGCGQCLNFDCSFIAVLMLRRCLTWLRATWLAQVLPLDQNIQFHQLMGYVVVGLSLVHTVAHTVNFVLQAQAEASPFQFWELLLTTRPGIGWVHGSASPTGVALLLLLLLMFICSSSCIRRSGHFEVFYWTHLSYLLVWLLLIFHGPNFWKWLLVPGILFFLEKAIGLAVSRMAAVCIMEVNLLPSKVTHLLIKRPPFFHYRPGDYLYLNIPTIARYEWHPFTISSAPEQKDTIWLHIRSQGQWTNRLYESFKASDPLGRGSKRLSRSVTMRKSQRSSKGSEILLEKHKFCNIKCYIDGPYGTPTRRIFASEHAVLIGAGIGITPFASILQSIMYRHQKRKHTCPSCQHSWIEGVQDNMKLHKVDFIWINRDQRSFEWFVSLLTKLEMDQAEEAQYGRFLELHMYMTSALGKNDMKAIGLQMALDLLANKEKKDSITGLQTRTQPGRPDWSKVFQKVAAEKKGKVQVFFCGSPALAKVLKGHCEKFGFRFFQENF

With `Cc1ccc(S[C@]2(C(=O)O)CC(=O)N(Cc3cc(C(F)(F)F)cc(C(F)(F)F)c3)[C@@H]2c2ccc(CO)cc2I)cc1`, the composite z-score is 0.176 in experiment [1]; -0.718 in experiment [6]; -0.106 in experiment [7]; -1.1 with Torsin-1A (Homo sapiens) [8]; -0.3 with Torsin-1A (Homo sapiens) [9]; 0.42 in experiment [10]. In addition, the composite z-score in experiment [12] was 0.26. Also, the z-score in [2] was -2.71 (inactive); in experiment [3] it was 0.519 (inactive); in experiment [4], 0.261 (inactive); in experiment [5], 0.859 (inactive); in experiment [11] it was 0.367 (inactive); in experiment [13] it was 5.86 (inactive). For the same compound, the z-score in experiment [14] was 0.877 (inactive); in experiment [15] it was 1.03 (inactive); in experiment [16], 0.522 (inactive); in experiment [17] it was 0.243; in [18], 1.75 (inactive); in [19], -2.5 (inactive). In addition, the z-score in experiment [20] stood at 0.547.
Consider `[N-]=[N+]=NCc1ccccc1C[C@@]1(C(=O)O)N=C(c2ccc(OCCCO)cc2)O[C@@H]1c1ccccc1N=[N+]=[N-]`, for which the composite z-score in [1] is -0.0964; in experiment [6], 0.312; in [7], 0.0073; with Torsin-1A (Homo sapiens) [8], 0.0819; in the experiment with Torsin-1A (Homo sapiens) [9], 0.0245; in experiment [10], -0.165. The compound further returned a composite z-score in [12] of 0.337. Also, the z-score was -2.2 (inactive) in [2]; -0.439 (inactive) in [3]; 0.488 (inactive) in experiment [4]; 0.142 (inactive) in experiment [5]; 0.051 (inactive) in experiment [11]; 30.3 (active) in [13]. In addition, the z-score in [14] is 24.4 (active); in [15], 1.44 (inactive); in experiment [16], 5.12 (inactive); in experiment [17] it was -0.272; in [18], -0.0613 (inactive); in [19], 1.21 (inactive). Besides, in experiment [20], the z-score was 0.819.
On to `COC(=O)Cn1c(C(=O)N2CCCC2)cc2c1C[C@H]1CN(C(=O)c3ccccc3)[C@@](Cc3ccc(OC)cc3)(C(=O)OC)[C@@H]21`, for which the composite z-score in experiment [1] is 0.381; in experiment [6], 0.927; in experiment [7] it was 0.711; with Torsin-1A (Homo sapiens) [8], -0.0629; with Torsin-1A (Homo sapiens) [9], 0.306; in experiment [10] it was -0.812. This compound showed a composite z-score in experiment [12] of 0.51. Also, the z-score in experiment [2] was -2.77 (inactive); in experiment [3], 0.74 (inactive); in [4], 1.72 (inactive); in experiment [5], 1.59 (inactive); in experiment [11], -1.45 (inactive); in [13], 15.3 (active). Also, the z-score in [14] was 2.13 (inactive); in experiment [15], 1.68 (inactive); in experiment [16], 1.43 (inactive); in experiment [17], -0.56; in [18], 0.857 (inactive); in experiment [19] it was 0.778 (inactive). In experiment [20], the z-score was 2.44.
In the case of `COC(=O)[C@H]1[C@@H]2COc3ccccc3[C@H]2N[C@H]1C(=O)OC`, the composite z-score in [1] was -0.0215; in [6], -0.142; in experiment [7], -0.118; in the experiment with Torsin-1A (Homo sapiens) [8] it was 0.425; with Torsin-1A (Homo sapiens) [9], 0.775; in experiment [10] it was 0.264. In addition, in experiment [12], the composite z-score is -0.0046. For the same compound, the z-score in experiment [2] is 0.508 (inactive); in [3] it was -0.411 (inactive); in experiment [4], 2.13 (inactive); in experiment [5], -0.827 (inactive); in experiment [11], 0.896 (inactive); in experiment [13], 0.262 (inactive). Also, the z-score in experiment [14] was -0.122 (inactive); in experiment [15], -0.406 (inactive); in experiment [16], -0.21 (inactive); in [17], 0.12; in [18], -2.88 (inactive); in [19], 0.28 (inactive). Moreover, the z-score in experiment [20] was -1.9.
